For 38 molecules, Potency and outcome results are on record in PubChem BioAssay (NCATS).

Records with an inconclusive call do not appear. Entries that show only a call come without a potency. Calls of active or inactive are those of the source. Calls follow the shape of the dose curve; as a rule, active = well fitted curve in the direction sought with a large enough effect; inconclusive = small, poorly fitted or top-dose-only effect, or another doubt; inactive = no such curve, though single readings can be large; an effect the other way counts as inactive or inconclusive. Residues, ends and D or L forms follow the SMILES beside them. *: point of attachment. Cbz = O=C(OCc1ccccc1)*

The first assay can be described thus: qHTS to identify inhibitors of the type 1 interferon - major histocompatibility complex class I in skeletal muscle: primary screen against the NCATS LOPAC collection (AID 1347405).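 Also: lytic HiBiT luminescence reporting HLA-B protein level.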 The conditions noted are these: iHSKM muscle cells, IFN-b-induced MHC-I HiBiT luminescence, 24 h; series mostly up to 45.9 µM. The method, boiled down:
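Immortalized human C25cl48 myoblasts with HiBiT knocked into endogenous HLA-B*08:01 were stimulated with 4.0 ng/ml IFN-beta and given compounds in a 7-point, 1:4.3 titration from 46 uM final; after 24 hrs, lytic HiBiT luminescence was read.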
(Quantitative high-throughput screening tests each substance at several concentrations.)
On to `NC1CONC1=O` (stereo unspecified), for which the Potency result was “inactive”.
`CC(=O)[C@H]1CCC2C3CC=C4C[C@@H](OS(=O)(=O)O)CC[C@]4(C)C3CC[C@@]21C` (stereo partly specified): the Potency result is “inactive”.
As for `CC1=C(/C=C/C(C)=C/C=C/C(C)=C\C(=O)O)C(C)(C)CCC1`, the Potency entry was “inactive”.
On to `COC(=O)[C@H](NC(=O)c1cc(-c2ccccc2)nc2ccccc12)c1ccccc1`, for which the Potency result was “inactive”.
For `COc1ccc2c(c1)c(CC(=O)O)c(C)n2C(=O)c1ccccc1`, the Potency entry is “inactive”.
In the case of `Cc1nc2c(OCc3ccccc3)cccn2c1CC#N`, the Potency entry is “inactive”.
Consider `O=C(O)CCC(=O)N1CCCC1C(=O)O` (stereo unspecified), for which the Potency result is “inactive”.
Turning to `O=C(O)Cc1ccc(O)c(O)c1`, the Potency entry is “inactive”.
Same read-out and setting: next, `CCCCOc1cc(CC2CNC(=O)N2)ccc1OC` (stereo unspecified): “inactive”.
For the molecule `CCCc1c(OCCCOc2ccc(OCC(=O)O)cc2)ccc(C(C)=O)c1O`, the Potency entry is “inactive”.
On to `OCC1NCC(O)C(O)C1O` (stereo unspecified), for which the Potency result was “inactive”.
As for `CC(C)(C)c1ccc(/C=C/C(=O)Nc2ccc3c(c2)OCCO3)cc1`, the Potency result was “inactive”.
Still for that read-out and setting: next, `CCCCCC(O)CCCC(=O)O` (stereo unspecified): “inactive”; `O=C(O)Cc1c[nH]c2ccc(O)cc12`: “inactive”; `Cn1cc(C(=O)OCC2CCN(CCNS(C)(=O)=O)CC2)c2ccccc21`: “inactive”.
The same measure, in the same setting: next, `CCCCCCC(=O)OC1CC(C)(C)NC(C)(C)C1`: “inactive”.
For `COc1ccc(C(=O)NCc2cccnc2)cc1C(=O)NCc1cccnc1`, the Potency result was “inactive”.
Turning to `C=CCN1CCc2c(cc(O)c(O)c2Cl)C(c2ccccc2)C1` (stereo unspecified), the Potency result is “inactive”.
For the molecule `NCC(O)(CS(=O)(=O)O)c1ccc(Cl)cc1` (stereo unspecified), the Potency result was “inactive”.
With `NC(N)=NC(N)=Nc1ccccc1`, the Potency result was “inactive”.
Take `COc1cc(CC(=O)O)ccc1O`: the Potency entry is “inactive”.
As to `O=C(O)c1ccccc1Nc1ccccc1`, the Potency result was “inactive”.
Turning to `Nc1ncnc2c1nc(Br)n2C1OC2COP(=O)(O)O[C@@H]2C1O` (stereo partly specified), the Potency result is “inactive”.
Consider `Cc1nc(N=Nc2ccc(S(=O)(=O)O)cc2S(=O)(=O)O)c(COP(=O)(O)O)c(C=O)c1O`, for which the Potency entry was “inactive”.
As to `Nc1nc2c(cnn2CCc2ccccc2)c2nc(-c3ccco3)nn12`, the Potency result was “inactive”.
In the case of `CC(N)(Cc1ccc(O)c(O)c1)C(=O)O` (stereo unspecified), the Potency entry is “inactive”.
Regarding `CC(C)[C@H](NC(=O)OCc1ccccc1)C(=O)N[C@H](C=O)Cc1ccccc1` (Cbz-Val-Phe-aldehyde), the Potency entry is “inactive”.
On to `COc1cccc(OC)c1OCCNCC1CSc2ccccc2O1` (stereo unspecified), for which the Potency result was “inactive”.
Same read-out and setting: next, `N=S(=O)(O)Cc1noc2ccccc12`: “inactive”; `CC(O)C(O)[C@H]1CNc2nc(N)[nH]c(=O)c2N1` (stereo partly specified): “inactive”; `Oc1cc(O)c2c(c1)O[C@H](c1ccc(O)c(O)c1)[C@@H](O)C2`: “inactive”.
For `CCCCCCN(CCCCCC)C(=O)Cc1c(-c2ccc(F)cc2)[nH]c2ccccc12`, the Potency result is “inactive”.
As for `Cn1cc(C(F)(F)F)nc1-c1ccc(OCC(O)CNCCOc2ccc(O)c(C(N)=O)c2)cc1` (stereo unspecified), the Potency entry is “inactive”.
In the case of `CCCC(=O)NCCc1c2n(c3ccc(OC)cc13)CCCc1ccccc1-2`, the Potency entry is “inactive”.
On to `CC(=O)NCCc1c[nH]c2ccc(O)cc12`, for which the Potency result is “inactive”.
As for `NCCS(=O)O`, the Potency entry is “inactive”.
For the molecule `N[C@H](C(=O)O)c1cc(O)cc(O)c1`, the Potency entry is “inactive”.
For the molecule `NC(C(=O)N[C@@H]1C(=O)N2C(C(=O)O)=C(Cl)CS[C@H]12)c1ccccc1` (stereo partly specified), the Potency result was “inactive”.

Another assay in a line: qHTS for inhibitors of adenylyl cyclases using a fission yeast platform: a pilot screen against the NCATS LOPAC library (AID 1347410). To be noted: S. pombe CHP2027, fbp1-GFP fluorescence, 18 h, yeast expressing mammalian AC9 and human GNAS; series mostly up to 57.5 µM. Put shortly: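 GFP from fbp1-GFP reporter, read by Acumen laser cytometry, indicates AC inhibition in fission yeast expressing AC9, GNAS and PDE4D2. Cells grown 18 h in the dark at 30C with compounds, final up to 57 uM.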
As to `NC1CONC1=O` (stereo unspecified), the result was inactive.
As for `CC(=O)[C@H]1CCC2C3CC=C4C[C@@H](OS(=O)(=O)O)CC[C@]4(C)C3CC[C@@]21C` (stereo partly specified), the molecule was classed as inactive.
The same measure, in the same setting: next, `CC1=C(/C=C/C(C)=C/C=C/C(C)=C\C(=O)O)C(C)(C)CCC1`: “inactive”; `COC(=O)[C@H](NC(=O)c1cc(-c2ccccc2)nc2ccccc12)c1ccccc1`: “inactive”.
For the molecule `COc1ccc2c(c1)c(CC(=O)O)c(C)n2C(=O)c1ccccc1`, the call was inactive.
`Cc1nc2c(OCc3ccccc3)cccn2c1CC#N`: the outcome was inactive.
The same measure, in the same setting: next, `O=C(O)CCC(=O)N1CCCC1C(=O)O` (stereo unspecified): “inactive”; `O=C(O)Cc1ccc(O)c(O)c1`: “inactive”.
Consider `CCCCOc1cc(CC2CNC(=O)N2)ccc1OC` (stereo unspecified), for which the molecule was classed as inactive.
For `CCCc1c(OCCCOc2ccc(OCC(=O)O)cc2)ccc(C(C)=O)c1O`, the molecule was classed as inactive.
As to `OCC1NCC(O)C(O)C1O` (stereo unspecified), the molecule was classed as inactive.
In the case of `CC(C)(C)c1ccc(/C=C/C(=O)Nc2ccc3c(c2)OCCO3)cc1`, the result was inactive.
For `CCCCCC(O)CCCC(=O)O` (stereo unspecified), the result was inactive.
With `O=C(O)Cc1c[nH]c2ccc(O)cc12`, the molecule was called inactive.
Same read-out and setting: next, `Cn1cc(C(=O)OCC2CCN(CCNS(C)(=O)=O)CC2)c2ccccc21`: “inactive”; `CCCCCCC(=O)OC1CC(C)(C)NC(C)(C)C1`: “inactive”; `COc1ccc(C(=O)NCc2cccnc2)cc1C(=O)NCc1cccnc1`: “inactive”.
For `C=CCN1CCc2c(cc(O)c(O)c2Cl)C(c2ccccc2)C1` (stereo unspecified), the call was inactive.
For `NCC(O)(CS(=O)(=O)O)c1ccc(Cl)cc1` (stereo unspecified), the call was inactive.
On the same count and under the same terms, next, `NC(N)=NC(N)=Nc1ccccc1`: “inactive”; `COc1cc(CC(=O)O)ccc1O`: “inactive”.
With `O=C(O)c1ccccc1Nc1ccccc1`, the result was inactive.
For the molecule `Nc1ncnc2c1nc(Br)n2C1OC2COP(=O)(O)O[C@@H]2C1O` (stereo partly specified), the molecule was classed as inactive.
Take `Cc1nc(N=Nc2ccc(S(=O)(=O)O)cc2S(=O)(=O)O)c(COP(=O)(O)O)c(C=O)c1O`: the molecule was classed as inactive.
With `Nc1nc2c(cnn2CCc2ccccc2)c2nc(-c3ccco3)nn12`, the result was inactive.
Turning to `CC(N)(Cc1ccc(O)c(O)c1)C(=O)O` (stereo unspecified), the call was inactive.
Turning to `CC(C)[C@H](NC(=O)OCc1ccccc1)C(=O)N[C@H](C=O)Cc1ccccc1` (Cbz-Val-Phe-aldehyde), the result was inactive.
Take `COc1cccc(OC)c1OCCNCC1CSc2ccccc2O1` (stereo unspecified): the molecule was called inactive.
Same read-out and setting: next, `N=S(=O)(O)Cc1noc2ccccc12`: “inactive”.
On to `CC(O)C(O)[C@H]1CNc2nc(N)[nH]c(=O)c2N1` (stereo partly specified), for which the result was inactive.
Regarding `Oc1cc(O)c2c(c1)O[C@H](c1ccc(O)c(O)c1)[C@@H](O)C2`, the result was inactive.
For the molecule `CCCCCCN(CCCCCC)C(=O)Cc1c(-c2ccc(F)cc2)[nH]c2ccccc12`, the result was inactive.
For the molecule `Cn1cc(C(F)(F)F)nc1-c1ccc(OCC(O)CNCCOc2ccc(O)c(C(N)=O)c2)cc1` (stereo unspecified), the call was inactive.
`CCCC(=O)NCCc1c2n(c3ccc(OC)cc13)CCCc1ccccc1-2`: the molecule was classed as inactive.
For the molecule `CC(=O)NCCc1c[nH]c2ccc(O)cc12`, the call was inactive.
With `NCCS(=O)O`, the molecule was classed as inactive.
With `N[C@H](C(=O)O)c1cc(O)cc(O)c1`, the call was inactive.
Turning to `NC(C(=O)N[C@@H]1C(=O)N2C(C(=O)O)=C(Cl)CS[C@H]12)c1ccccc1` (stereo partly specified), the molecule was classed as inactive.
